ADAM17 inh: ADAM17 inhibitors, primary screen, biochemical, QFRET | Disintegrin and metalloproteinase domain-containing protein 17 (Homo sapiens), P78536 | recombinant ADAM17, EDANS/DABCYL FRET peptide cleavage | inhibition, % at 6.95 µM | hit rate 0.83% among 370,000;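 active = inhibition above the mean of compounds lying between control limits plus 3 SD, set per campaign, cut at about 8.5% in these data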;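 also: 0% = DMSO-only wells as the low control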
Ecoli rRNA inh: reduced GFP signal of wild-type E. coli, primary screen, bacterial rRNA inhibitor project, GFP/RFP fluorescence, OD600, single point. hit rate 1.6% among 350,000. GFP signal change (wild-type ribosome), % (test concentration not listed). AID 720706, 2013. E. coli WT GFP vs humanized-ribosome RFP mutants, 24 h; active compounds read low; DMSO median 0, no signal -100;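 active = significant combined selectivity score with lowered wild-type GFP, culture density cut under 30%, mutant RFP and density less affected; inactive = any of these conditions unmet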
proKLK7 act: proKLK7 zymogen activators, primary screen, biochemical, fluorescence intensity; activation, % at 7 µM; AID 652039, 2013; hit rate 0.9% among 370,000; purified proKLK7, EDANS-DABCYL substrate fluorescence; 100% is mature enzyme control, 0% vehicle; Kallikrein-7 (Homo sapiens), P49862;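 active = activation above the mean of all tested compounds plus 3 SD, computed per campaign excluding outliers beyond control limits, cut at about 13% in these data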
Target sequence (P49862 whole entry, looked up): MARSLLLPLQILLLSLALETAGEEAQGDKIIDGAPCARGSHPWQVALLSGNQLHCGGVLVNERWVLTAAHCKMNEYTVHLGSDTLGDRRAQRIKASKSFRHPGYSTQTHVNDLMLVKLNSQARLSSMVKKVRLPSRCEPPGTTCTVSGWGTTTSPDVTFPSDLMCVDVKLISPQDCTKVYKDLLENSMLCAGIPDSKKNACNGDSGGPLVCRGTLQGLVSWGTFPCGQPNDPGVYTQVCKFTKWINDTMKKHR
FGF22 binding: binders of human FGF22 protein, primary screen, FGF22 synaptogenesis inhibitor project, biophysical, thermal shift, single point; Fibroblast growth factor 22 (Homo sapiens), Q9HCT0; recombinant FGF22 thermal shift, SYPRO orange fluorescence; percent of sucrose octasulfate shift, DMSO zero; activity (Tm shift, normalised), % at 9.99 µM; hit rate 1.5% among 340,000;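 active = mean Tm shift, scaled 0 neutral to 100 positive control, at about 1.3% or above, every replicate too, limit read from the data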
Target sequence (Q9HCT0 whole entry, looked up): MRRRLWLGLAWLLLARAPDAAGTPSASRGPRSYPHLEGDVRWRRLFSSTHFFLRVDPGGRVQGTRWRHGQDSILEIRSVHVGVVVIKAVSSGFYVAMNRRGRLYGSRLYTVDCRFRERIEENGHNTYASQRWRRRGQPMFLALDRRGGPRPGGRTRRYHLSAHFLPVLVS
ADAM10 inh: human ADAM10 inhibitors, primary screen, biochemical, QFRET, HTS; inhibition, % at 7 µM; AID 720582, 2013; recombinant ADAM10, EDANS/DABCYL FRET peptide cleavage, 3 h; hit rate 0.62% among 370,000;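 active = inhibition above a per-campaign cutoff equal to the mean of compounds falling between control-based bounds plus 3 SD, cut at about 20% in these data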;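 also: 0% = DMSO wells while the 100% control is not disclosed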
ADAM10 confirm: human ADAM10 inhibitors, confirmation, biochemical, QFRET, triplicate. inhibition, % at 6.95 µM. AID 743208, 2013. hit rate 1% among 2,100. shares compounds with ADAM10 inh. ADAM10 QFRET peptide cleavage, EDANS fluorescence;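 active = inhibition above about 20% chosen separately for each screening run, limit read from the data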;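 also: 0% = DMSO wells and 100% = marimastat wells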
ADAM17 ctr: ADAM17 inhibitors, counter-screen for ADAM10 exosite inhibitor project, biochemical, QFRET, high throughput. ADAM17 QFRET peptide cleavage, EDANS fluorescence. shares compounds with ADAM10 inh. AID 743214, 2013. hit rate 0.5% among 2,100. inhibition, % at 6.95 µM;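 active = mean triplicate inhibition above the solvent-only control wells' mean plus 3 SD, cut at about 12% in these data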;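 also: 0% = DMSO wells and 100% = marimastat wells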
ADAM10 counter: ADAM10 inhibitors, counter-screen for ADAM17 exosite inhibitor project, biochemical, FRET, human ADAM10; shares compounds with ADAM17 inh; recombinant ADAM10, EDANS/DABCYL FRET peptide cleavage, 3 h; inhibition, % at 6.95 µM; hit rate 47% among 2,900;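 active = mean inhibition over the triplicate runs exceeds the activity threshold set in the earlier primary screen, cut at about 20% in these data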;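 also: 0% = DMSO wells and 100% = marimastat wells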
ADAM17 confirm: ADAM17 inhibitors, hit retest, confirmation, biochemical, QFRET peptide cleavage; shares compounds with ADAM17 inh; recombinant ADAM17, EDANS/DABCYL QFRET peptide cleavage; inhibition, % at 6.95 µM; hit rate 65% among 2,900; AID 743257, 2014;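 active = mean inhibition across replicates above the hit cutoff set in the primary screen, cut at about 8.5% in these data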;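 also: 0% = DMSO wells and 100% = marimastat wells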
Active calls of the source: *; / = no result given. In the library only some 3.8% were active in any assay of this set; here they are far more common.

SMILES | ADAM17 inh | Ecoli rRNA inh | proKLK7 act | FGF22 binding | ADAM10 inh | ADAM10 confirm | ADAM17 ctr | ADAM10 counter | ADAM17 confirm
Cc1cccc(Nc2nc(NCc3ccco3)nc(N)c2[N+](=O)[O-])c1 | -2.7 | 4.0 | -0.4 | 0.5 | 4.7 | / | / | / | /
CC(C)CNS(=O)(=O)c1ccc(CCC(=O)N2CCN(Cc3ccc4c(c3)OCO4)CC2)cc1 | 0.2 | / | 0.2 | / | 6.3 | / | / | / | /
COc1cc(C(=O)Nc2ccc(S(=O)(=O)N3CCc4ccccc43)cc2)cc(OC)c1OC | 10.8* | / | 0.7 | / | 26.5* | 6.0 | 2.3 | 25.8* | 16.4*
O=C(CNC(=S)N(Cc1ccccc1)Cc1ccccc1F)NCCc1ccccc1 | 7.5 | -24.4 | 0.7 | 41.8 | 18.1 | / | / | / | /
Cc1ccc(NC(=O)COC(=O)/C=C/c2cccc(Cl)c2)cc1S(=O)(=O)N1CCOCC1 | 9.5* | 0.2 | -0.1 | 0.2 | 29.4* | 4.9 | 1.7 | 26.2* | 15.4*
COCc1cn(CC[C@H]2CC[C@@H](NC(=O)Nc3ccc(F)cc3)[C@@H](CO)O2)nn1 | / | 2.5 | / | 0.2 | / | / | / | / | /
COc1ccc(OCc2nc(C#N)c(N3CCN(c4ccc(OC)cc4)CC3)o2)cc1 | 15.5* | -4.7 | 1.6 | 0.3 | 28.7* | 4.9 | 1.5 | 12.4 | 3.7
CC(=O)Nc1cccc2c1O[C@H](CN(C)C(=O)NC(C)C)[C@H](C)CN(C)C2=O | / | 3.0 | / | / | / | / | / | / | /
CC(C)(C)OC(=O)N1CCC(N[C@@H](Cc2c[nH]c3ccccc23)C(=O)NCCc2c[nH]c3ccccc23)(C(=O)NC2CCCCC2)CC1 | 9.2* | / | / | / | 25.6* | 8.9 | 2.2 | 28.5* | 14.8*
C#CCN(C[C@@H]1[C@@H](OC(=O)NCc2ccccc2F)[C@@H](OC(=O)NCc2ccccc2F)Cn2c(=O)ccc(=O)n21)S(=O)(=O)c1ccc(C)cc1 | 9.4* | 1.1 | 0.2 | 0.3 | 24.4* | 6.0 | 0.7 | 22.1* | 11.7*
O=C(Nc1ccc(C(O)(C(F)(F)F)C(F)(F)F)cc1)c1ccc(Cl)c([N+](=O)[O-])c1 | 15.8* | -58.5 | 0.2 | 1.1 | 33.8* | 3.9 | 1.6 | 49.3* | 22.4*
COc1ccccc1NC(=O)N[C@H]1C=C[C@@H](CC(=O)N[C@H](C)c2ccccc2)O[C@H]1CO | / | -1.5 | / | 0.1 | / | / | / | / | /
COc1ccc(C(=O)OCC(=O)Nc2ccc(Cl)c(C(F)(F)F)c2)c(OC)c1OC | 8.7* | -35.2 | 0.7 | 0.4 | 20.2* | 3.4 | 1.1 | 22.5* | 12.6*
CN(C)c1ccc(C2CNC(c3ccc(Cl)c([N+](=O)[O-])c3)c3[nH]c4ccccc4c32)cc1 (centres undefined) | 1.0 | 2.9 | -0.3 | -0.1 | 3.2 | / | / | / | /
C[C@@H]1CN([C@@H](C)CO)C(=O)Cc2cc(NC(=O)CCCN(C)C)ccc2O[C@H]1CN(C)S(=O)(=O)c1cccs1 | / | -1.5 | / | / | / | / | / | / | /
